According to PubChem BioAssay (NCATS):
Results filed as inconclusive are left out. The source made the active and inactive calls. Calls come from the whole dose curve; as a rule, active = well fitted curve in the direction sought with a large enough effect; inconclusive = small, poorly fitted or top-dose-only effect, or another doubt; inactive = no such curve, though single readings can be large; an effect the other way counts as inactive or inconclusive.

What was measured:
CRL-7250 = normal cell line; experiment: Cytotoxic Profiling of Annotated Libraries Using Quantitative High-Throughput Screening (AID 1296008); conditions: Five cell lines viability, CellTiter-Glo ATP luminescence, 48-72 h; max response: active compounds read low; note: nearly all actives have a fitted effect of over 60% in size; for max response: % is set by controls: 0 for no effect and ±100 for the full control effect
Summary of the method: (§1)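 Compounds were pin-transferred onto cells and incubated 48 or 72 hr at 37 degree Celsius, 95% humidity. CellTiter-Glo was added, plates sat 10 min at room temperature, then ATP-coupled luminescence was imaged as the viability read-out.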

HaCat [1] = experiment: as above; conditions: Five cell lines viability, CellTiter-Glo ATP luminescence, 48-72 h; max response: active compounds read low
Summary of the method: as §1

KB-3-1 = experiment: as above; conditions: Five cell lines viability, CellTiter-Glo ATP luminescence, 48-72 h; max response: active compounds read low
Summary of the method: as §1

NIH3T3 = experiment: as above; conditions: Five cell lines viability, CellTiter-Glo ATP luminescence, 48-72 h; max response: active compounds read low
Summary of the method: as §1

C33A = experiment: Primary qHTS to identify gynecologic anti-cancer compounds using libraries of approved drugs and bioactive compounds (AID 1345084); conditions: Gynecologic cancer cell panel viability, ATPlite luminescence, 48 h; series mostly up to 57.5 µM; note: % is set by controls: 0 for no effect and ±100 for the full control effect; nearly all actives have a fitted effect of over 55% in size
Summary of the method: (§2)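 48 h compound exposure at 37 C, 5% CO2; five-point qHTS. ATPlite luminescence readout of cell ATP.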

CAOV3 = experiment: as above; conditions: Gynecologic cancer cell panel viability, ATPlite luminescence, 48 h; series mostly up to 57.5 µM
Summary of the method: as §2

Es-2 = experiment: as above; conditions: Gynecologic cancer cell panel viability, ATPlite luminescence, 48 h; series mostly up to 57.5 µM
Summary of the method: as §2

HeLa = experiment: as above; conditions: Gynecologic cancer cell panel viability, ATPlite luminescence, 48 h; series mostly up to 57.5 µM
Summary of the method: as §2

Hek293T = experiment: as above; conditions: Gynecologic cancer cell panel viability, ATPlite luminescence, 48 h, control line for the selectivity index; series mostly up to 57.5 µM
Summary of the method: as §2

JEG-3 = experiment: as above; conditions: Gynecologic cancer cell panel viability, ATPlite luminescence, 48 h; series mostly up to 57.5 µM
Summary of the method: as §2

OV90 = experiment: as above; conditions: Gynecologic cancer cell panel viability, ATPlite luminescence, 48 h; series mostly up to 57.5 µM
Summary of the method: as §2

PA-1 = experiment: as above; conditions: Gynecologic cancer cell panel viability, ATPlite luminescence, 48 h; series mostly up to 57.5 µM
Summary of the method: as §2

CASKI = experiment: as above; conditions: Gynecologic cancer cell panel viability, ATPlite luminescence, 48 h; series mostly up to 57.5 µM
Summary of the method: as §2

HACAT [2] = experiment: qHTS assay to identify novel small-molecules to repurpose for Merkel cell carcinoma treatment (AID 1296009); conditions: MCC and control cell lines, CellTiter-Glo viability, 72 h; at 44.8 µM (top of the series) unless noted; note: nearly all actives have a fitted effect of over 60% in size
Summary of the method: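 qHTS format: cells treated with library compounds in DMSO across 8 (NPC) or 11 (MIPE) concentrations. Readout after 72 hr at 37 degree celsius was CellTiter-Glo luminescence.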

Cc1nc(N2CCN(C(=O)c3ccco3)CC2)c2c3c(sc2n1)CCCC3
inactive: max response (CRL-7250) -5.8% | max response (HaCat [1]) 1.01% | max response (KB-3-1) -12.8% | max response (NIH3T3) 1.1% | Potency (C33A) | Potency (CAOV3) | Potency (Es-2) | Potency (HeLa) | Potency (Hek293T) | Potency (JEG-3) | Potency (OV90) | Potency (PA-1)

COc1cc(/C=N\NC(=O)c2ccc3c(c2)OCO3)ccc1OCc1ccccc1
inactive: max response (CRL-7250) 3.71% | max response (HaCat [1]) -3.21% | max response (KB-3-1) -9.36% | max response (NIH3T3) 0.687% | Potency (C33A) | Potency (CASKI) | Potency (Es-2) | Potency (HeLa) | Potency (Hek293T) | Potency (JEG-3)

O=C(NCC1(c2nc(-c3ccccc3)cs2)CCOCC1)c1cccc(-c2noc(C(F)(F)F)n2)c1
inactive: max response (CRL-7250) -0.2% | outcome (HaCat [1]) | max response (KB-3-1) -10.2% | outcome (HACAT [2]) | Potency (C33A) | Potency (CAOV3) | Potency (CASKI) | Potency (Es-2) | Potency (HeLa) | Potency (Hek293T) | Potency (JEG-3) | Potency (OV90) | Potency (PA-1)

CC(=O)OC/C(=C/C(=O)O)CC[C@@H]1C(C=O)=CC[C@@H]2C(C)(C)CCC[C@@]12C
inactive: max response (CRL-7250) 4.87% | max response (HaCat [1]) 3.05% | max response (KB-3-1) 3.67% | max response (NIH3T3) 3.58% | Potency (C33A) | Potency (CASKI) | Potency (Es-2) | Potency (HeLa) | Potency (Hek293T) | Potency (JEG-3) | Potency (OV90) | Potency (PA-1)

C=CC(C)(O)CC/C=C(/C)COC(=O)C(C)C1CCC(C)(C=C)O1 (stereo unspecified)
inactive: max response (CRL-7250) -27% | max response (HaCat [1]) 3.72% | max response (KB-3-1) 8.61% | max response (NIH3T3) 0.167% | Potency (CASKI) | Potency (Es-2) | Potency (HeLa) | Potency (Hek293T) | Potency (OV90) | Potency (PA-1)

C=C1C(=O)OC2/C=C(\CO)CC/C=C(\C=O)C(O)C(OC(=O)C(C)CC)C12 (stereo unspecified)
inactive: max response (CRL-7250) 0.0349% | outcome (HaCat [1]) | outcome (KB-3-1) | outcome (HACAT [2]) | Potency (C33A) | Potency (CAOV3) | Potency (CASKI) | Potency (Es-2) | Potency (HeLa) | Potency (Hek293T) | Potency (JEG-3) | Potency (OV90) | Potency (PA-1)

Cc1ccccc1CN1CCn2c1nc1c(c2=O)CN(Cc2ccccc2)CC1
inactive: max response (CRL-7250) 1.02% | outcome (HaCat [1]) | max response (KB-3-1) -11.6% | outcome (HACAT [2]) | Potency (C33A) | Potency (CAOV3) | Potency (CASKI) | Potency (Es-2) | Potency (HeLa) | Potency (Hek293T) | Potency (JEG-3) | Potency (OV90) | Potency (PA-1)

CC(C)S(=O)(=O)c1ccc2nccc(Nc3ccc4scnc4c3)c2c1
inactive: max response (CRL-7250) -19% | outcome (HaCat [1]) | outcome (KB-3-1) | outcome (HACAT [2]) | Potency (C33A) | Potency (CAOV3) | Potency (CASKI) | Potency (Es-2) | Potency (HeLa) | Potency (Hek293T) | Potency (JEG-3) | Potency (OV90) | Potency (PA-1)
